Screening results from PubChem BioAssay.
Pf growth 48h – inhibits P. falciparum growth in the first generation, 48 h; P. falciparum luciferase growth in erythrocytes, 48 h; AID 504832; Potency, µM (highest dose often 28.7 µM), without a hit: at the highest dose activity change, negative = inhibition, hits mostly inhibitors; hit rate 5.9% among 310,000; further: potency means the concentration at half of the fitted maximal effect; on the % scale 0 is the no-effect control and ±100 the full control effect
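Growth was read as firefly luciferase luminescence after a 48 h, 37 C, 5% CO2 exposure of compounds to reporter-bearing P. falciparum cultures (0.1% parasitemia, 2% hematocrit final) in Albumax-supplemented RPMI 1640.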
Cycloheximide cs – affects cycloheximide protein synthesis inhibition readout, counter-screen; cell reporter, cycloheximide protein synthesis inhibition counterscreen; max response, %; hit rate 12% among 300,000; AID 2314; in the data active means max response mostly above about 13%, no sharp cut-off; inactive means mostly below about 14%; further: read at 38.3 µM for the half of the compounds with a filed dose; 0% is about no effect
Shiga inhibitor – Shiga toxin inhibition; Vero cells, Shiga toxin protein synthesis inhibition reporter; hit rate 9.2% among 290,000; AID 2315; inhibition, % at 38.7 µM; in the data active means inhibition mostly above about 28%, no sharp cut-off; inactive means mostly below about 43%; further: 0% is about no effect
Pf growth 96h – inhibits malaria parasite growth, 96 h; P. falciparum luciferase reporter growth, 96 h; Potency, µM (titrated, usually from 28.7 µM), without a hit: top-dose activity change, negative = inhibition, hits mostly inhibitors; hit rate 6.9% among 320,000; further: potency means the concentration at half of the fitted maximal effect; on the % scale 0 is the no-effect control and ±100 the full control effect
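Erythrocytes infected with luciferase-expressing P. falciparum were dispensed at 2% hematocrit and 0.05% parasitemia (final), then incubated with compounds 96 hours at 37 C in 5% CO2. Luminescence after detection reagent addition reported growth.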
An asterisk follows results filed as active; u = inconclusive; x = no result given; + = active, no number; [ ] = another dose, or the depositor's remark. An excerpt weighted towards active compounds, which were near 21% of everything screened. Unless noted, the call rests on the fitted dose curve; in most records, active means well fitted inhibition curve with a large enough effect; inconclusive means small, poorly fitted or top-dose-only effect, or another doubt; inactive means no such curve, though single readings can be large or run the other way.

SMILES	Pf growth 48h	Cycloheximide cs	Shiga inhibitor	Pf growth 96h
CC1(C)CC2(CC(c3ccccc3F)c3ccc(O)c(O)c3O2)NC(=S)N1 (stereo not drawn)	u	2	17	u
CC(=O)Nc1cccc(OCC(=O)Nc2ccccc2)c1	205%	47*	114*	-5%[5.75 µM]
Fc1cccc2sc(Nc3nc4cc5c(cc4s3)OCCO5)nc12	235%	51*	96*	334%
O=C(/C=C/c1ccccn1)c1ccc(Br)cc1O	u	12	28	u
CCOC(=O)C1CCN(c2ncnc3c(C)csc23)CC1	58%	48*	67*	29%
O=S(=O)(Nc1ccc(Br)cc1)N1CCOCC1	23%	-1	-1	9.3µM*
COc1ccc(C2C(C#N)=C(SC)NC3=C2C(=O)CC(C)(C)C3)cc1 (stereo not drawn)	u	-2	-7	22%
CCOC(=O)CN1C(=O)Nc2ccc(Br)cc2C1c1ccccc1 (stereo not drawn)	-12%	0	-3	154%
COc1cc(C2NC(=O)NC(C)=C2C(C)=O)ccc1O (stereo not drawn)	2%	-1	-12	2%
C[C@H]1C(=O)N(C)CCN1C(=O)c1cccc(OC2CCN(CC(C)(C)C)CC2)c1	-2%	-2	-3	20%
COc1ccc(Nc2cc3n(c(=O)n2)CCc2cc(OC)c(OC)cc2-3)cc1	u	17	27	u
Cc1cc(C)c2c3c(sc2n1)C(=O)N(c1ccccc1)CC(=O)N3	0%	-2	33	65%
COc1cc(N)c(C(=O)c2nccc3cc(OC)c(OC)cc23)cc1OC	0%	-2	-9	5.2µM*
COc1ccc(C(=O)N2CCOC2CNC(=O)C(=O)NCCc2ccccc2OC)cc1 (stereo not drawn)	u	-2	-4	-1%
O=C(O)Cn1cnc2c(oc3ccccc32)c1=O	24%	4	-5	-1%
CC(C)(C)NC(=S)Nc1ccc(Nc2ccccc2)cc1	u	19*	46*	x
Cc1cc(C)nc(NS(=O)(=O)c2ccc(NC(=O)c3snnc3C)cc2)n1	27%	-8	-8	-4%
CSc1ccccc1NC(=O)COc1ccccc1Cl	33%	51*	132	u
COc1ccc(/C=N/NC(=O)c2ccoc2C)cc1COc1ccc(Cl)cc1	u	33*	91*	u
Cc1cccc(Nc2nnc(SCC(=O)c3ccc(O)cc3O)s2)c1	-26%	19	27	u
Cc1ccc(C)c(OCc2nc(-c3cccnc3)no2)c1	0%	10	30	29%
COCCn1c(SCC(=O)Nc2ccc(S(=O)(=O)N3CCOCC3)cc2)nc2ccccc21	10µM*	-4	-14	47%
Cc1cc(=O)[nH]c(N/N=C/c2c(C)oc3ccccc23)n1	u	1	15	u
Cc1cc(C)c(S(=O)(=O)N/N=C/c2ccc([N+](=O)[O-])o2)c(C)c1	7%	-1	-7	-14%
COC(=O)c1ccc2c(c1)c(I)c(-c1ccc(OC)cc1)n2C	x	37*	+	x
SMILES	Pf growth 48h	Cycloheximide cs	Shiga inhibitor	Pf growth 96h
Cc1cc(C)c(C#N)c(SCCS(=O)(=O)c2ccc(Cl)cc2)n1	u	0	3	-21%
N#C/C(=C\c1cn[nH]c1-c1ccccc1)C(=O)NC1CCCCCC1	u	1	-1	u
N#C/C(=C\c1ccc(-c2cccc([N+](=O)[O-])c2)o1)C(=O)Nc1nc(-c2cccs2)cs1	u	0	-6	109%
CN(CC(=O)N1CCCCCC1)S(=O)(=O)c1ccc(Br)s1	20%	33*	80*	34%
Fc1cc(F)c2nc(Nc3nc4cc5c(cc4s3)OCO5)sc2c1	42%	21*	26	102%
COCCn1c(SCC(=O)Nc2ccc(S(N)(=O)=O)cc2)nc2ccccc21	12%	-2	-17	x
CN(C1CCCCC1)S(=O)(=O)c1cccc2nsnc12	24%	1	16	u
C=CCOc1ccc(/C(CC)=N/O)c(OC)c1	8%	13*	27	x
Cc1ccc(-c2nn(-c3ccccc3)cc2/C=N/NS(=O)(=O)c2ccccc2)cc1	u	36*	39	u
CN1C(=O)CC2(C=CC(=O)C=C2OC(=O)c2ccccc2)c2ccccc21 (stereo not drawn)	x	2	15	x
CC(C)[C@H](Nc1ccc(S(=O)(=O)N2CCOCC2)cc1[N+](=O)[O-])C(=O)OCC(=O)N(C(C)C)C(C)C	u	-2	3	5.2µM*
CN(CC(=O)Nc1ccc(Cl)c(S(=O)(=O)N(C)C)c1)Cc1ccccc1	-6%	40*	73*	u
COC(=O)c1ccc(C(=O)Nc2ccc(N)cc2N)cc1	4.1µM*	-3	6	-9%
CCOC(=O)c1cc2occc2n1CC(=O)Nc1ccc(OC)cc1OC	u	15	-4	20%
Cc1cc(C)n(-c2ccc(NC(=O)C3CCCCN3C(=O)c3cc(C)oc3C)cc2)n1 (stereo not drawn)	-27%	2	-3	u
O=C1N/C(=C/c2cccs2)C(=O)N1Cc1ccc(Br)cc1	-22%	16	-32	41%
CCC(=O)N1CCN(c2ccc(NC(=O)c3cc4ccccc4o3)cc2Cl)CC1	u	17*	-3	-2%
O=C(N/N=C\CCc1ccccc1)c1ccco1	-22%	38*	50*	u
COc1cc(NC(=S)NC(=O)C(C)C)ccc1NC(=O)c1cc2ccccc2o1	23%	-1	-12	1%
COc1cc(C(C)=O)ccc1Oc1ncnc2c1cnn2-c1ccc(C)c(C)c1	u	32*	63*	u
Cc1ccc(Cn2c(O)c(N=NC(=S)Nc3ccccc3F)c3cc(S(=O)(=O)N4CCOCC4)ccc32)cc1	3.3µM*	7	10	1%
O=C(Nc1ncccc1Cl)c1ccccc1F	48%	13	-57	60%
COc1ccc(-c2cc3ccccc3oc2=O)cc1NC(=S)NC(=O)c1ccc2c(c1)OCCO2	90%	63*	115*	0%
Cc1ccc(C2N(C)C(=O)c3ccccc3N2C)cc1 (stereo not drawn)	-2%	6	-11	68%
CCOC(=O)N1CCN(S(=O)(=O)N2CCCC(C(=O)NCCc3ccc(C)cc3)C2)CC1 (stereo not drawn)	-17%	-2	-8	u
NC(=O)c1cc(-c2csc(-c3cccnc3)n2)ccc1O	13%	15	61*	1%
O=C(CSc1n[nH]c(=O)n1Cc1ccco1)Nc1ccccc1Cl	u	5	13	4.7µM*
CCOc1ccc(C(=O)N2CCN(c3ccccc3)CC2)cc1	59%	11	30*	-7%
N#Cc1ccccc1OCC(=O)N(C1CCCCC1)C1CCS(=O)(=O)C1 (stereo not drawn)	-1%	x	x	0%
